Experimental data published in the supplement of paper PMC4723716.
± gives the uncertainty stated by the source. Whole data set: some 9,900 compounds, median “viability index relative to DMSO control” near 1, cut for the lowest 2% near 0.85. What follows is part of a selection rich in the lowest values, with near analogues and random picks from the rest.

System: Plasmodium falciparum NF54 stage V gametocytes
Assay: viability index relative to DMSO control (fraction); higher = less gametocyte killing
Conditions: 2.5 µM, incubation time: 72 h
In short: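 Gametocytes (P. falciparum NF54, stage V) were treated with compound at 2.5 µM for 72 hr at 37°C in low oxygen, in serum-free medium at 0.75% gametocytemia and 1.25% hematocrit. Counts of 20–70 µm2 red particles, taken from one field per well after MitoTracker Red CMXRos with saponin, were divided by the plate mean of solvent-only wells. This ratio is the viability index.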

[1] = library set: Broad Institute DOS
[2] = library set: Broad Institute Blood Stage

| Compound | viability index [1] | viability index [2] |
| --- | --- | --- |
| C[C@@H]1CN([C@H](C)CO)C(=O)c2ccccc2-c2ccccc2CO[C@@H]1CN(C)Cc1cccc(C(=O)O)c1 | 0.958 ± 0.11 |  |
| C[C@H]1CN([C@@H](C)CO)C(=O)c2ccccc2-c2ccccc2CO[C@H]1CN(C)C(=O)Nc1ccc(-c2ccccc2)cc1 | 0.724 ± 0.14 |  |
| O=C(C[C@@H]1CC[C@@H]2[C@H](COC[C@@H](O)CN2C(=O)Nc2cccc(F)c2)O1)NCCCN1CCOCC1 | 1.12 ± 0.081 |  |
| O=C(Nc1ccccc1F)N1CCCCN2[C@H](CO)[C@@H](c3ccc(/C=C/c4ccccc4)cc3)[C@@H]2C1 | 0.961 ± 0.019 |  |
| O=C(Nc1cc(F)ccc1F)N1CCCCN2[C@H](CO)[C@H](c3ccc(C4=CCCCC4)cc3)[C@@H]2C1 | 0.935 ± 0.14 |  |
| N#C[C@@H]1[C@@H](c2ccc(-c3cccc(F)c3)cc2)[C@H](CO)N1C(=O)NC1CCCC1 | 0.935 ± 0.064 |  |
| COc1ccc2c3c([nH]c2c1)[C@@H](CO)N(Cc1ccc(Cl)cc1)C[C@]31CN(C1)S(C)(=O)=O | 0.931 ± 0.095 |  |
| COc1ccc2c3c([nH]c2c1)[C@@H](CO)N(Cc1cc(OC)cc(OC)c1)C[C@]31CN(C1)C(=O)Nc1c(C)noc1C | 0.974 ± 0.12 |  |
| CCCNC(=O)N1[C@H](CO)[C@H](c2ccc(C#Cc3cccc(F)c3)cc2)[C@@H]1C#N | 1.09 ± 0.027 |  |
| CCS(=O)(=O)Nc1ccc2c(c1)C(=O)N(C)C[C@H](OC)[C@H](C)CN(CC1CCCCC1)[C@H](C)CO2 | 0.995 ± 0.1 |  |
| CO[C@@H](CN(C)C(=O)c1cc(Cl)cc(Cl)c1)[C@@H](C)CN(C(=O)Nc1ccc(F)cc1)[C@@H](C)CO | 1.04 ± 0.018 |  |
| O=C(Nc1ccc(F)cc1)N1CC(=O)N2[C@H](C1)[C@H](c1ccc(C#Cc3cccnc3)cc1)[C@@H]2CO | 1.08 ± 0.07 |  |
| C[C@H](CO)N1C[C@H](C)[C@@H](CN(C)Cc2ccc3cccnc3c2)OCc2cnnn2CCCC1=O | 1.07 ± 0.014 |  |
| COCC(=O)N1CC[C@@]2(CC1)CN([C@@H](CO)c1[nH]c3cc(OC)ccc3c21)S(C)(=O)=O | 1.09 ± 0.06 |  |
| C[C@H]1CN([C@@H](C)CO)C(=O)c2c(c3ccccc3n2C)-c2ccccc2CO[C@H]1CN(C)S(=O)(=O)c1ccc(F)cc1 |  | 0.929 ± 0.041 |
| Cc1ccccc1S(=O)(=O)N1C[C@@H]2N[C@H](C1)[C@@H]2c1ccc(-c2cccc(C#N)c2)cc1 | 0.903 ± 0.018 |  |
| COc1ccccc1-c1ccc([C@@H]2[C@@H](C#N)N(C(=O)c3cccnc3)[C@@H]2CO)cc1 | 1.06 ± 0.063 |  |
| CC(C)(C)[S@](=O)N1Cc2cc(C(=O)NCCc3ccncc3)nc(-c3cccc(-c4cccc(C#N)c4)c3)c2[C@@H]1CCO | 1.08 ± 0.081 |  |
| CN(C)C(=O)c1ccc(-c2ccc([C@@H]3[C@@H]4CN(Cc5ccc6c(c5)OCO6)C[C@H]3N4)cc2)cc1 | 1.05 ± 0.098 |  |
| Cc1ccccc1-c1ccc([C@H]2[C@H](CO)N3CCCCN(S(=O)(=O)Cc4ccccc4)C[C@@H]23)cc1 | 0.924 ± 0.034 |  |
| N#Cc1ccc(-c2ccc3c(c2)[C@H]2[C@H](CCN2C(=O)C2CCCCC2)[C@H](CO)N3)cc1 | 1.11 ± 0.057 |  |
| CCN(C[C@@H]1N[C@@H](CO)[C@H]1c1ccc(-c2ccc(F)cc2)cc1)C(=O)CN(C)C | 0.711 ± 0.021 |  |

| Compound | viability index [1] | viability index [2] |
| --- | --- | --- |
| CC(C)NC(=O)Nc1cccc2c1O[C@H](CN(C)C(=O)Nc1ccccc1)[C@H](C)CN([C@H](C)CO)C2=O | 1.03 ± 0.09 |  |
| N#C[C@H]1N[C@H](CO)[C@@H]1c1ccc(C#Cc2ccccc2F)cc1 | 1.07 ± 0.076 |  |
| Cc1noc(C)c1C(=O)N(C)C[C@H]1OCc2ccccc2-c2ccccc2C(=O)N([C@@H](C)CO)C[C@@H]1C | 1.01 ± 0.065 |  |
| CN1C(=O)c2cc(NC(=O)Nc3ccc(Cl)cc3)ccc2OC[C@@H]2O[C@@H](CC(=O)NCCN3CCCCC3)CC[C@H]21 | 0.838 ± 0.04 |  |
| COc1ccc(S(=O)(=O)Nc2ccc3c(c2)CC(=O)N([C@H](C)CO)C[C@H](C)[C@H](CN(C)Cc2ccc(C(=O)Nc4ccccc4N)cc2)O3)cc1 | 0.766 ± 0.044 |  |
| CC(C)NC(=O)Nc1ccc2c(c1)C(=O)N(C)[C@H]1CC[C@@H](CC(=O)NCc3ccc(F)cc3)O[C@H]1CO2 | 0.814 ± 0.17 |  |
| C[C@H]1CN([C@@H](C)CO)C(=O)c2ccccc2-c2ccccc2CO[C@H]1CN(C)Cc1cccc(C(=O)O)c1 | 0.958 ± 0.034 |  |
| COc1ccc(NC(=O)N2C[C@@]3(C2)CN([C@H](CO)c2c3c3ccc(OC)cc3n2C)C(=O)C2CCC2)cc1 |  | 0.841 ± 0.05 |
| C[C@@H]1CCCCO[C@H](CN(C)Cc2ccc(C(=O)O)cc2)[C@@H](C)CN([C@@H](C)CO)C(=O)c2cc(N(C)C)ccc2O1 | 1.07 ± 0.11 |  |
| COc1ccc2c3c([C@@H](CO)N(C[C@]33CCN(CC3)C(=O)Nc3cccc(F)c3)C(=O)C3CC3)n(C)c2c1 |  | 0.807 ± 0.036 |
| OC[C@H]1[C@@H](c2ccc(-c3cccc(F)c3)cc2)[C@@H]2CN(Cc3cncnc3)CCCCN12 | 0.963 ± 0.1 |  |
| C/C=C/c1ccc([C@@H]2[C@H](CO)N3CCCCN(S(=O)(=O)c4ccc(OC)cc4)C[C@@H]23)cc1 | 1.03 ± 0.014 |  |
| CCCN(C)C[C@H]1OCc2ccccc2-c2ccccc2C(=O)N([C@@H](C)CO)C[C@H]1C | 0.89 ± 0.011 |  |
| COc1cccc(S(=O)(=O)N2CCCCN3[C@H](CO)[C@H](c4ccc(C#CCC(C)C)cc4)[C@@H]3C2)c1 | 1 ± 0.078 |  |
| N#C[C@H]1[C@H](c2ccccc2C2=CCCCC2)[C@H](CO)N1S(=O)(=O)c1ccccc1 | 1.14 ± 0.019 |  |
| COc1cccc(-c2ccc3c(c2)[C@@H]2[C@@H](CCN2S(=O)(=O)c2cn(C)cn2)[C@@H](CO)N3)c1 | 0.97 ± 0.14 |  |
| COc1ccc2c3c([nH]c2c1)[C@@H](CO)N(C[C@]31CCN(C)CC1)S(=O)(=O)c1ccccc1 | 1.04 ± 0.032 |  |
| C[C@@H]1CN([C@@H](C)CO)C(=O)c2cc(NC(=O)Cn3cnnn3)ccc2O[C@H]1CN(C)Cc1ccc(C(=O)Nc2ccccc2N)cc1 | 1.002 ± 0.0028 |  |
| COc1ccc(S(=O)(=O)N(C)C[C@H]2OCCCC[C@@H](C)Oc3ccc(NC(=O)Cc4ccccc4)cc3C(=O)N([C@@H](C)CO)C[C@H]2C)cc1 | 0.773 ± 0.061 |  |
| COc1ccc(NC(=O)N(C)C[C@H]2Oc3c(NC(=O)CCCCCC(=O)Nc4ccccc4N)cccc3C(=O)N([C@H](C)CO)C[C@H]2C)cc1 | 0.62 ± 0.082 |  |
| CN1CCN(C(=O)C[C@@H]2CC[C@H]3[C@H](COc4ccc(NC(=O)C5CCOCC5)cc4C(=O)N3C)O2)CC1 | 1.05 ± 0.029 |  |
| Cc1ccccc1S(=O)(=O)N1C[C@@H]2N[C@H](C1)[C@H]2c1ccc(/C=C/c2ccccc2)cc1 | 1 ± 0.048 |  |

| Compound | viability index [1] | viability index [2] |
| --- | --- | --- |
| COc1ccc(NC(=O)N(C)C[C@@H]2Oc3ccc(NC(=O)Nc4cccc5ccccc45)cc3CC(=O)N([C@@H](C)CO)C[C@H]2C)cc1 | 1.03 ± 0.033 |  |
| COc1ccc(C#Cc2ccc3c(c2)O[C@@H](CN(C)C(=O)Nc2cccc(OC)c2)[C@@H](C)CN([C@@H](C)CO)S3(=O)=O)cc1 |  | 0.612 ± 0.071 |
| CCC(=O)Nc1ccc2c(c1)C(=O)N(C)C[C@@H](OC)[C@H](C)CN(C(=O)Cc1cccnc1)[C@@H](C)CO2 | 1.13 ± 0.043 |  |
| Cc1noc(C)c1NC(=O)Nc1cccc2c1O[C@H](CN(C)Cc1ccc(C(=O)Nc3ccccc3N)cc1)[C@@H](C)CN([C@H](C)CO)C2=O | 0.961 ± 0.023 |  |
| C[C@H](CO)N1C[C@H](C)[C@H](CN(C)C(=O)NC2CCCCC2)OCc2ccccc2-c2ccccc2C1=O | 1.03 ± 0.03 |  |
| O=C(c1ccc2c(c1)OCO2)N1C[C@@H]2N[C@H](C1)[C@H]2c1ccc(/C=C/c2ccccc2)cc1 | 1.05 ± 0.017 |  |
| CC(C)NC(=O)N1Cc2cc(C(=O)NC3Cc4ccccc4C3)nc(-c3cccc(-c4cccnc4)c3)c2[C@H]1CCO | 0.764 ± 0.091 |  |
| COCC#Cc1ccc([C@@H]2[C@@H](CO)N3CCCCN(Cc4cccnc4)C[C@@H]23)cc1 | 1.06 ± 0.14 |  |
| C[C@H]1CN([C@@H](C)CO)C(=O)c2c(c3ccccc3n2C)-c2ccccc2CO[C@@H]1CN(C)C(=O)[C@@H](Cc1ccccc1)N(C)C | 1.07 ± 0.11 |  |
| OC[C@H]1[C@H](c2ccc(C#Cc3ccccc3F)cc2)[C@@H]2CN(CC3CCOCC3)CCCCN12 | 0.8726 ± 0.0019 |  |
| CCC(=O)N1[C@H](CO)[C@@H]2c3ccccc3N(C(=O)c3cnccn3)C[C@@H]21 | 0.908 ± 0.3 |  |
| Cc1noc(C)c1S(=O)(=O)Nc1ccc2c(c1)CC(=O)N([C@@H](C)CO)C[C@@H](C)[C@@H](CN(C)Cc1ccc(Oc3ccccc3)cc1)O2 | 0.851 ± 0.12 |  |
| CN(C)C(=O)c1cccc(-c2ccc3c(c2)[C@H]2[C@H](CCN2C(=O)Cc2ccccc2)[C@@H](CO)N3)c1 | 0.899 ± 0.042 |  |
| C[C@H](CO)N1C[C@H](C)[C@H](CN(C)C(=O)c2cc(Cl)cc(Cl)c2)OCc2ccccc2-c2ccccc2C1=O | 1.04 ± 0.066 |  |
| CN1[C@@H]2CN(C(=O)C3CCCCC3)c3ccccc3[C@@H]2[C@@H]1CO | 1.06 ± 0.063 |  |
| C[C@@H]1CN([C@@H](C)CO)C(=O)CCCn2cc(nn2)CO[C@@H]1CN(C)S(=O)(=O)c1cn(C)cn1 | 1.07 ± 0.062 |  |
| O=C1CCC(=O)N[C@@H](c2ccccc2)C/C=C\CCN1 | 1.01 ± 0.087 |  |
| COc1ccc2c3c([C@H](CO)N(C[C@]33CCN(CC3)C(=O)Nc3cccc(F)c3)C(=O)CN3CCOCC3)n(C)c2c1 | 0.941 ± 0.018 |  |
| Cc1cccc(-c2ccc([C@@H]3[C@@H]4CN(C(=O)CN(C)C)C[C@H]3N4)cc2)c1 | 0.477 ± 0.045 |  |
| COc1ccccc1NC(=O)N1C[C@@H]2N[C@H](C1)[C@@H]2c1ccc(/C=C/c2ccccc2)cc1 | 0.571 ± 0.027 |  |
| C[C@@H]1CN([C@@H](C)CO)C(=O)c2cc(NC(=O)C3CC3)ccc2O[C@H]1CN(C)S(=O)(=O)c1ccccc1 | 0.9821 ± 0.0066 |  |
| COc1ccccc1CNC(=O)C[C@@H]1C[C@@H]2c3cc(NC(=O)C4CCC4)ccc3O[C@@H]2[C@@H](CO)O1 | 1.01 ± 0.015 |  |
